Results taken from the supplement of paper PMC9950053.
Counter-ions that a name gives are not always drawn.

test system: Danio rerio larvae (5 dpf); experiment: 1-h baseline activity (% time moving, periods 1-6) minus DMSO control (percentage points); higher = more locomotor activity than DMSO larvae; details: 10 µM; exposure time: 3 h pre-incubation + 3 h imaging
Description: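 Wild-type 5 dpf zebrafish larvae (n=48 per drug, 96-well plates, 28.5 °C) were exposed to Tocris FDA-approved library compounds at 10 µM (0.1% DMSO) for 3 h before and 3 h during imaging. Images were taken every 6 s during visual and acoustic stimuli, and larvae were tracked with Z-LaP Tracker. Each measure is the treated-group mean minus the DMSO control mean (n=844), in percentage points. This mapping covers compounds with 5-character plate codes.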

| SMILES | 1-h baseline activity |
| --- | --- |
| CCc1nc(N)nc(N)c1-c1ccc(Cl)cc1 [Pyrimethamine] | -1.81 |
| CCCCCCCN(CC)CCCC(O)c1ccc(NS(C)(=O)=O)cc1 (configuration not stated) [Ibutilide hemifumarate] | -6.03 |
| NC(=O)OCC(COC(N)=O)c1ccccc1 [Felbamate] | -2.82 |
| COc1cc2nccc(Oc3ccc(NC(=O)C4(C(=O)Nc5ccc(F)cc5)CC4)cc3)c2cc1OC | 15.1 |
| COc1cc([C@@H]2c3cc4c(cc3[C@@H](O[C@@H]3O[C@@H]5CO[C@@H](C)O[C@H]5[C@H](O)[C@H]3O)[C@H]3COC(=O)[C@H]23)OCO4)cc(OC)c1O [Etoposide] | 4.86 |
| CNCc1ccc(-c2[nH]c3cc(F)cc4c3c2CCNC4=O)cc1 [Rucaparib camsylate] | -14.5 |
| CNC(=O)c1cc(Oc2ccc(NC(=O)Nc3ccc(Cl)c(C(F)(F)F)c3)cc2)ccn1 [Sorafenib] | -0.439 |
| C[C@H]1O[C@H](O[C@H]2[C@H](O)[C@@H](O)[C@@H](O[C@H]3[C@H](O)[C@@H](O)C(O)O[C@@H]3CO)O[C@@H]2CO)[C@H](O)[C@@H](O)[C@@H]1N[C@H]1C=C(CO)[C@@H](O)[C@H](O)[C@H]1O (some centres not stated) [Acarbose] | -1.61 |
| N#Cc1ccc2[nH]cc(CCCCN3CCN(c4ccc5oc(C(N)=O)cc5c4)CC3)c2c1 [Vilazodone hydrochloride] | -24.2 |
| NS(=O)(=O)c1cc2c(cc1Cl)NC(C1CC3C=CC1C3)NS2(=O)=O (configuration not stated) [Cyclothiazide] | 0.814 |
| CC(=O)Nc1ccc(O)cc1 [Acetaminophen] | 6.48 |
| CCCc1nn(C)c2c(=O)[nH]c(-c3cc(S(=O)(=O)N4CCN(C)CC4)ccc3OCC)nc12 [Sildenafil citrate] | -12.4 |
| COc1ccccc1OCC(O)CN1CCN(CC(=O)Nc2c(C)cccc2C)CC1 (configuration not stated) [Ranolazine dihydrochloride] | 8.63 |
| CCCC1O[C@@H]2C[C@H]3[C@@H]4CCC5=CC(=O)C=C[C@]5(C)[C@H]4[C@@H](O)C[C@]3(C)[C@]2(C(=O)CO)O1 (some centres not stated) [Budesonide] | 3.74 |
| CN[C@H]1CC[C@@H](c2ccc(Cl)c(Cl)c2)c2ccccc21 [Sertraline hydrochloride] | -24 |
| C[C@@H]1C[C@H]2[C@@H]3CCC4=CC(=O)C=C[C@]4(C)[C@@]3(F)[C@@H](O)C[C@]2(C)[C@@]1(O)C(=O)CO [Dexamethasone] | 15.7 |
| CNS(=O)(=O)Cc1ccc2[nH]cc(CCN(C)C)c2c1 [Sumatriptan succinate] | 9.45 |
| CC(=O)Oc1cc2c(s1)CCN(C(C(=O)C1CC1)c1ccccc1F)C2 (configuration not stated) [Prasugrel] | -2.32 |
| COc1ccccc1Oc1c(NS(=O)(=O)c2ccc(C(C)(C)C)cc2)nc(-c2ncccn2)nc1OCCO [Bosentan] | 1.43 |

| SMILES | 1-h baseline activity |
| --- | --- |
| CC(C)(C(=O)O)c1ccc(C(O)CCCN2CCC(C(O)(c3ccccc3)c3ccccc3)CC2)cc1 (configuration not stated) [Fexofenadine hydrochloride] | 5.08 |
| N#C[C@@H]1C[C@@H]2C[C@@H]2N1C(=O)[C@@H](N)C12CC3CC(CC(O)(C3)C1)C2 [Saxagliptin hydrochloride] | 2.3 |
| CC[C@H]1OC(=O)[C@H](C)[C@@H](O[C@H]2C[C@@](C)(OC)[C@@H](O)[C@H](C)O2)[C@H](C)[C@@H](O[C@@H]2O[C@H](C)C[C@H](N(C)C)[C@H]2O)[C@](C)(O)C[C@@H](C)CN(C)[C@H](C)[C@@H](O)[C@]1(C)O [Azithromycin] | -12 |
| CN(C)C(=N)NC(=N)N [Metformin hydrochloride] | -8.39 |
| O=c1n(CCCN2CCN(c3cccc(Cl)c3)CC2)nc2ccccn12 [Trazodone hydrochloride] | -3.8 |
| CN(C)CCc1c[nH]c2ccc(C[C@H]3COC(=O)N3)cc12 [Zolmitriptan] | 6.44 |
| Clc1ccc2nsnc2c1NC1=NCCN1 [Tizanidine hydrochloride] | -14 |
| C#CCN[C@@H]1CCc2ccccc21 [Rasagiline mesylate] | 4.3 |
| OCc1cc(C(O)CNCCCCCCOCCCCc2ccccc2)ccc1O (configuration not stated) [Salmeterol xinafoate] | 12.2 |
| CC(C)COCC(CN(Cc1ccccc1)c1ccccc1)N1CCCC1 (configuration not stated) [Bepridil hydrochloride] | -2.55 |
| OC(c1cc(C(F)(F)F)nc2c(C(F)(F)F)cccc12)C1CCCCN1 (configuration not stated) [Mefloquine hydrochloride] | -2.24 |
| COc1cc(N)c(Cl)cc1C(=O)NC1CCN(CCCOc2ccc(F)cc2)CC1OC (configuration not stated) [Cisapride] | -0.963 |
| O=C1CCc2ccc(OCCCCN3CCN(c4cccc(Cl)c4Cl)CC3)cc2N1 [Aripiprazole] | 6.58 |
| Cc1cc2c(s1)Nc1ccccc1N=C2N1CCN(C)CC1 [Olanzapine] | 6.18 |
| COCCc1ccc(OCC(O)CNC(C)C)cc1 (configuration not stated) [Metoprolol tartrate] | 3.15 |
| CC(C)OC(=O)C(C)(C)Oc1ccc(C(=O)c2ccc(Cl)cc2)cc1 [Fenofibrate] | 6.92 |
| O=C(O)C[C@H](O)C[C@H](O)/C=C/c1c(C2CC2)nc2ccccc2c1-c1ccc(F)cc1 [Pitavastatin calcium] | -1.53 |
| OCCN1C[C@H](O)[C@@H](O)[C@H](O)[C@H]1CO [Miglitol] | -2.34 |
